Luciferase inh = blocks purified firefly luciferase enzyme activity; purified P. pyralis luciferase, luminescence, biochemical; Potency, µM (series often up to 115 µM), usual class: inhibitors; AID 1347043; 2.5% of 76,000 active; also: nearly all actives have a fitted effect of over 65% in size
Target sequence (P08659 whole entry, looked up): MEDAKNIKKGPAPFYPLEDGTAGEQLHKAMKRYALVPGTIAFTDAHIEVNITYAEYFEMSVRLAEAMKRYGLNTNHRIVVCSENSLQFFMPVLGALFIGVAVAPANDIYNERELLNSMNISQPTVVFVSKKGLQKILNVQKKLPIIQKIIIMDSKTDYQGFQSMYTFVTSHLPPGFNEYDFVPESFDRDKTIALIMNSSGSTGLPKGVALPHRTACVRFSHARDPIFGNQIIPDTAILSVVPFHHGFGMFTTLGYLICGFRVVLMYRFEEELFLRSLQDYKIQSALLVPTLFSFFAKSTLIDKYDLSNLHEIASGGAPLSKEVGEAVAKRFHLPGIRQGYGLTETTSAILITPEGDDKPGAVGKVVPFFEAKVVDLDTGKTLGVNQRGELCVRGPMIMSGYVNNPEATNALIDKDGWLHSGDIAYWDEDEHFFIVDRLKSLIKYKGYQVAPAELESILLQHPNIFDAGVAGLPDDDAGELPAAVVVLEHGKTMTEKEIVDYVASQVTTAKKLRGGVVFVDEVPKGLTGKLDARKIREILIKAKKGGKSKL
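Luminescence read by CCD imaging after purified firefly luciferase (10nM final) was added to substrate buffer holding 10uM D-luciferin and 10uM ATP, pH 7.5, pre-dosed with compound.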
HEK293 tox = cytotoxic compounds in HEK 293 cells. AID 1345083. HEK 293 viability, ATP luminescence (CellTiter-Glo), 48-72 h. 6.6% of 94,000 active. Potency, µM (titrated, usually from 115 µM), for the others: at the highest dose activity change, negative = cytotoxicity, hits mostly inhibitors; also: nearly all actives have a fitted effect of over 60% in size
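HEK 293 cells at 250 cells/well were exposed to compounds by pintool transfer for 48 or 72 hr at 37 degree Celsius, 5% CO2. Viability was read as ATP-coupled luminescence with CellTiter-Glo after 10 min at room temperature.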
SNCA expr inh = inhibitors of alpha-synuclein (SNCA) gene expression. HEK-293 SNCA-luciferase knock-in, luminescence, 24 h. Potency, µM (highest dose often 57.2 µM), for the others: at the highest dose activity change, negative = inhibition, hits mostly inhibitors. 0.17% of 140,000 active;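 also: plate controls were DMSO cells for no effect and cell-free wells for full effect; nearly all actives have a fitted effect of over 45% in size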
NIH3T3 tox = kills NIH 3T3 cells. Potency, µM (titrated, usually from 96.7 µM), for the others: top-dose activity change, negative = cytotoxicity, hits mostly inhibitors. NIH 3T3 viability, CellTiter-Glo ATP luminescence, 48-72 h. 4.3% of 94,000 active. AID 1345082; also: nearly all actives have a fitted effect of over 55% in size
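NIH 3T3 cells at 400 cells/well received 23 nL of compound by pintool and were incubated 48 or 72 h at 37 °C. Viability was read as ATP-coupled CellTiter-Glo luminescence.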
hNpr1 antagonist = blocks ANP-stimulated signaling of human Npr1 receptor | P16066 | HEK293 hNpr1 GloSensor cGMP, ANP-stimulated luminescence | Potency, µM (doses to about 46.3 µM), for inactives: at the top dose activity change, negative = inhibition, hits mostly inhibitors | 1.6% of 76,000 active; calls by dose curve; also: nearly all actives have a fitted effect of over 60% in size
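HEK293 cells stably expressing human Npr1 and cGMP GloSensor pGS-40F, loaded 2 h with 2% GloSensor reagent, given compound 30 min at room temperature. Luminescence read before and 20 min after 0.1 nM hNppA.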
SNCA viab count = cell viability loss counter-screen. HEK-293-SNCA-luc viability, GF-AFC fluorescence, 24 h. Potency, µM (top dose mostly 57.1 µM), without a hit: at the highest dose activity change, negative = cytotoxicity, hits mostly cytotoxic. 0.12% of 150,000 active. AID 1671193;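 also: 0% = DMSO-treated cells and -100% = medium-only wells without cells; nearly all actives have a fitted effect of over 30% in size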
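Cytotoxicity counterscreen: after 24 h compound treatment of genome-edited SNCA-luciferase HEK-293 cells, live-cell protease substrate GF-AFC read by fluorescence after 30 min; activity scaled between DMSO (0%) and medium-only (-100%), curves Hill-fitted.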
Numbers without * were called inactive; i = inactive; ? = inconclusive; / = no result shown; [ ] = another dose, or the depositor's remark. An excerpt weighted towards active compounds, which were near 7.4% of everything screened. Unless noted, calls follow the shape of the dose curve; as a rule, active = well fitted curve in the direction sought with a large enough effect; inconclusive = small, poorly fitted or top-dose-only effect, or another doubt; inactive = no such curve, though single readings can be large; an effect the other way counts as inactive or inconclusive. Unless noted, % is scaled to controls: 0 for no effect and ±100 for the full control effect; potency is read from the fitted curve at half-maximal effect.

SMILES	Luciferase inh	HEK293 tox	SNCA expr inh	NIH3T3 tox	hNpr1 antagonist	SNCA viab count
CCN(C(C)=O)C1CCN(c2nc(CCN)nc3sc(C)c(C)c23)C1 (stereo not given)	i	-12.0%	4.6%	-28.5%	-0.3%	-12.4%
c1cncc(-c2cc(-c3cccc(N4CCOCC4)c3)cn3cncc23)c1	i	?	-16.0%[87.6 µM]	?	-10.5%[70.6 µM]	-16.4%[87.6 µM]
COc1ccc(Nc2ccnc(N3CCC(NC(C)=O)CC3)n2)cc1	/	-9.2%	?	-20.1%	/	-12.8%[12.5 µM]
O=C(N[C@@H]1CN(c2ccncn2)C[C@H]1CO)c1cccc(Cl)c1	i	2.7%	20.1%	-13.7%	-12.3%	6.6%
COc1ccc(-n2c(=O)c3c(n2Cc2ccccc2)CN(C(=O)c2ccnn2C)CC3)cc1	i	-4.8%	21.0%	35.5µM*	-1.6%	-5.1%
C[S+](=O)([O-])NCCNC(=O)c1cccc(-c2ccsc2)c1	/	?	-17.4%[87.6 µM]	-20.2%[138 µM]	/	6.8%[12.5 µM]
Fc1ccc2c(c1)nc1n2[C@@H](CNC2CCCCC2)COC1	i	?	6.2%[87.6 µM]	28.2µM*	-18.0%[70.6 µM]	-2.2%[87.6 µM]
C=C1CCC2[C@](C)(CCC[C@@]2(C)C=O)[C@H]1CC/C(C)=C/CO (stereo not given in full)	/	/	/	/	/	0.7%
COc1cc2c(cc1OC)CN(C(=O)/C=C/c1c(-c3ccccc3)n(C)c3ncccc13)CC2	/	/	/	/	/	-20.0%
COc1cccc(Nc2ncc3c(n2)C(C)(C(=O)NCCc2ccccn2)CC3)c1 (stereo not given)	i	100µM*	-5.4%[87.6 µM]	?	-2.2%[70.6 µM]	-26.1%[87.6 µM]
Cn1c(=O)c(F)c(Nc2ccc(I)cc2F)c2c(=O)n(CC(O)CO)cnc21 (stereo not given)	/	/	/	/	/	-0.1%
COc1ccc(-c2nc(-c3c(C)noc3C)cc3c2cc(C)n3CCN(C)C)cn1	i	79.4µM*	44.1%[87.6 µM]	?	-9.9%[70.6 µM]	-16.2%[87.6 µM]
CCS(=O)(=O)Nc1ccc2[nH]c(O)c(C(=Nc3ccc(CN4CCCCC4)cc3)c3ccccc3)c2c1	/	/	1.21µM*	/	/	?
Cc1ccccc1CN1Cc2nc(-c3cnn(C)c3)ccc2OCC1=O	i	100µM*	-1.3%[87.6 µM]	31.6µM*	4.5%[70.6 µM]	-4.9%[87.6 µM]
CC1CCC2(CC1)OCC(C(=O)NCc1ccccc1F)N2C(=O)c1ccc(F)cc1 (stereo not given)	i	-29.8%	-4.5%	-23.6%	-12.4%	2.6%
Cc1cn2nc(C(=O)NCc3ccccc3F)cc2c(N2CCSCC2)n1	i	-12.8%	?	-13.1%	-18.2%	0.4%
CC(=O)N1CCC(n2c(C)cnc2-c2ccccc2)CC1	i	-7.9%	25.2%	-6.5%	0.9%	-0.3%
COc1ccc(Nc2ccnc(N3CCC(NC(=O)c4ccccn4)CC3)n2)cc1	/	?	5.3%	39.8µM*	/	-9.5%[12.5 µM]
CC(C(=O)N1CCN(c2cc(-c3ccc(Cl)cc3)[nH]n2)CC1)c1ccccc1 (stereo not given)	i	28.2µM*	?	?	0.0%	?
Cc1cccc(CNC(=O)c2ccc(OC3CCN(CCc4ccccc4)CC3)cc2)n1	i	?	?	?	1.8%	-4.8%
Cc1nn(-c2ccccc2)c(C)c1[C@@H]1C=C[C@@H](NCc2cccc(C#N)c2)C1	i	63.1µM*	68.7%[87.6 µM]	?	-13.0%[70.6 µM]	-20.0%[87.6 µM]
CC1Oc2ccc(NC(=O)c3ccc(F)cc3F)cc2CN(Cc2ccccc2Cl)C1=O (stereo not given)	i	50.1µM*	8.1%	?	-21.0%	9.7%
Cc1ccccc1CN1CC[C@H](c2nnc(-c3ccc(N(C)C)cc3)o2)C1	?	?	40.5%[87.6 µM]	-31.4%[174 µM]	-6.3%[70.6 µM]	-1.2%[87.6 µM]
O=C(CCCn1cnnn1)NC1CCCc2c1cnn2-c1ccccn1 (stereo not given)	i	-5.2%	-8.6%	-1.8%	5.8%	1.6%
Cc1noc(C)c1-c1cc2c(cc(C)n2CCN(C)C)c(-c2ccc(CO)cc2)n1	i	79.4µM*	10.1%[87.6 µM]	?	-20.9%[70.6 µM]	-11.1%[87.6 µM]
SMILES	Luciferase inh	HEK293 tox	SNCA expr inh	NIH3T3 tox	hNpr1 antagonist	SNCA viab count
CCOCC1(C)COc2ccc(C(=O)Nc3cccc(Cl)c3)cc2N1 (stereo not given)	20µM*	63.1µM*	-35.1%[87.6 µM]	39.8µM*	?	?
O=C(c1ccccn1)N1CCOc2c(O)cc(-c3cccc(Cl)c3)cc2C1	i	44.7µM*	-20.2%	-26.3%	-24.3%	-13.2%
C=CCN(C)C(=O)[C@@H]1Cc2cn(Cc3cc(C)on3)c3cccc(c23)[C@H](CC(C)C)N1	i	70.8µM*	14.6%[87.6 µM]	70.8µM*	2.0%[70.6 µM]	-22.2%[87.6 µM]
CN(C)c1ccc(/C=C2\C(=O)Nc3ccccc32)cc1	/	/	0.4%	/	/	-28.0%
Cc1cc(F)ccc1OC1CN(CC2CCCCC2)C1	i	?	-21.7%[87.6 µM]	?	24.7%[70.6 µM]	-4.1%[87.6 µM]
COc1cccc(-c2ccc(C(=O)N3CCC(NC(=O)Nc4ccccc4F)CC3)cc2)c1	/	15.8µM*	-25.7%	?	/	2.1%[12.5 µM]
COc1ccc(Cl)cc1NC(=O)CCC1CCCN(C(=O)c2ccoc2C)C1 (stereo not given)	i	31.6µM*	2.5%	?	0.2%	-17.4%
CNC(=O)CCn1ncc2cc(OCc3ccccc3-c3cccnc3)ccc21	i	?	0.5%[87.6 µM]	?	-12.1%[70.6 µM]	-3.5%[87.6 µM]
CC#CCn1cc2c3c(cccc31)[C@H](CC(C)C)N[C@H](C(=O)NCCNC(C)=O)C2	i	100µM*	-4.2%[87.6 µM]	?	-1.6%[70.6 µM]	-0.7%[87.6 µM]
O=C(Nc1ccc(Cl)cc1)c1cc(-c2ccc[nH]2)n[nH]1	?	?	48.6%	-25.1%	1.2%	0.0%
CC1=C(C(=O)OC(C)C)C(c2ccccc2Cl)CC(=O)N1Cc1cc(F)cc(F)c1 (stereo not given)	i	?	-9.6%	?	2.5%	4.5%
Cc1cc(=O)n(CC(=O)Nc2cccc(C#N)c2)c(N2CCc3ccccc3C2)n1	i	?	-15.7%	?	-5.3%	-28.0%
CC(C)(C)c1ccc(-c2cc(C[C@H]3CNCC[C@H]3CC(=O)NCCN3CCOCC3)no2)cc1	i	39.8µM*	12.4%	50.1µM*	-2.3%	5.4%
COc1ccc(CCNC(=O)c2cn3cc(-c4ccc(OC)cc4)sc3n2)cc1	/	3.6%	?	-19.1%	/	2.1%
CCOc1ccc(NC(=O)Cn2c(Nc3cc(C)cc(C)c3)nc(C)cc2=O)cc1	i	?	-8.7%	31.6µM*	-27.4%	-14.6%
CCc1cccc(NC(=O)C2CCN(C(=O)c3nnn4c3COC(c3ccc(OC)cc3)C4)CC2)c1 (stereo not given)	i	17.8µM*	-25.5%	?	-2.2%	-0.6%
Cc1ccc(C2(O)CCN(C(=O)Cc3c[nH]c(=O)[nH]c3=O)CC2)nc1	i	1.1%	-27.1%	1.7%	1.5%	1.9%

Assay outcomes: PubChem BioAssay, National Center for Advancing Translational Sciences (NCATS)
